This note sets out measurements from PubChem BioAssay AID2528 (National Center for Advancing Translational Sciences (NCATS), 2010).

Screen size: about 350,000 compounds; about 700 (0.2%) were called active. What follows is part of a selection rich in actives, with near analogues and random picks from the rest. Values without a mark were called inactive. The call rests on the fitted dose curve; in most records, active means well fitted inhibition curve with a large enough effect; inconclusive means small, poorly fitted or top-dose-only effect; inactive means flat fitted curve, though single readings scatter.
Potency means the concentration at half of the fitted maximal effect.

Chain of RecQ-like DNA helicase BLM (Homo sapiens) (P54132 whole entry, looked up): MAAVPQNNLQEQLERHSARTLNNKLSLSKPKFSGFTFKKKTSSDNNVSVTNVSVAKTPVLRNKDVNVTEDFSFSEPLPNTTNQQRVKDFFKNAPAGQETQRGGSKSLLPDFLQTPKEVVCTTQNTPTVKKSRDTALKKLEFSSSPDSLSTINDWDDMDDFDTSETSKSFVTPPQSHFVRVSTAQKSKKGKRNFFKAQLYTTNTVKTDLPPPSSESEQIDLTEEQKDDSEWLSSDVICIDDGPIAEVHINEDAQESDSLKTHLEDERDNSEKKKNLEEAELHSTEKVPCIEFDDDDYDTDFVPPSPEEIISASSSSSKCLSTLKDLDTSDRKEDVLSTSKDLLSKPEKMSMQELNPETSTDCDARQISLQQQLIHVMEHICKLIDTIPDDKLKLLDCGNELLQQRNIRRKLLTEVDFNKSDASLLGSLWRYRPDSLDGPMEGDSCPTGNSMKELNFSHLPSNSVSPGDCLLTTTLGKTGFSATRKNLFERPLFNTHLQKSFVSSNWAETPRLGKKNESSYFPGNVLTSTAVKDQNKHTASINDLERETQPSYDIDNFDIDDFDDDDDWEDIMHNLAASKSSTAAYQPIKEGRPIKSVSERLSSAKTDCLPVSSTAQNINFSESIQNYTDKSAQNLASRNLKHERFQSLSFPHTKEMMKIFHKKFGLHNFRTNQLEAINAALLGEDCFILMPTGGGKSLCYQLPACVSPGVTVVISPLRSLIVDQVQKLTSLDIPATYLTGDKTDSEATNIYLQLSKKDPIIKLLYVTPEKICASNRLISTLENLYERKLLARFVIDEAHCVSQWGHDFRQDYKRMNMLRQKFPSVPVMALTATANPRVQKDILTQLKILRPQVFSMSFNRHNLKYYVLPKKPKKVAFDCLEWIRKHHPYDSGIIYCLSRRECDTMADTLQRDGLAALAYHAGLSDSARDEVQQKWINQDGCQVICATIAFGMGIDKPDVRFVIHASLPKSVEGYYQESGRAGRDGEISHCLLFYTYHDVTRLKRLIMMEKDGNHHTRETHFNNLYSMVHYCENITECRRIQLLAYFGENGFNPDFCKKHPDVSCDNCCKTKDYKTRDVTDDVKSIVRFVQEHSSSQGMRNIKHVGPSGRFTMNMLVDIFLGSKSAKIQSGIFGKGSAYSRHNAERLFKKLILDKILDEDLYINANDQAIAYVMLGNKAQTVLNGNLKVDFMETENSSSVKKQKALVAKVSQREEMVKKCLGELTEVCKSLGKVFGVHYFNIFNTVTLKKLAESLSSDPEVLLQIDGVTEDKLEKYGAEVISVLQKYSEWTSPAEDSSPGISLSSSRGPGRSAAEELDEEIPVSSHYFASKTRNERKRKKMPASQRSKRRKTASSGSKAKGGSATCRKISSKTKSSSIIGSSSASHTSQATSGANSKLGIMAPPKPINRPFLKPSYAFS

The assay concerns the target RecQ-like DNA helicase BLM (Homo sapiens) (UniProt P54132). Kind of assay: qHTS Assay for Inhibitors of Bloom's syndrome helicase (BLM). Further: nearly all actives have a fitted effect of over 35% in size.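 On activity change, negative = inhibition: plate controls were vehicle for no effect and no enzyme for full effect.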 Conditions: recombinant BLM DNA unwinding, fluorescence dequenching; series mostly up to 56.1 µM; activity change, negative = inhibition: at the top concentration. An excerpt: Survival of cells and the faithful propagation of the genome depend on elaborate mechanisms of detecting and repairing DNA damage. Treatment of advanced cancer relies on radiation therapy or chemotherapy, which kill cancer cells by causing extensive DNA damage. It is often found, that cancer cells develop resistance to therapy through enhanced activity of DNA repair functions; this has led to an increased interest in developing drugs that interfere with DNA repair, which could sensitize cancer cells to conventional therapy.
This validation qHTS assay pertains to human BLM, which is important in resolving abnormal DNA structures formed during replication or homologous recombination. Shutting down the expression of BLM leads to chromosomal instability and higher radiation sensitivity in cultured cells.
The validation assay was a fluorescence quenching based kinetic qHTS for BLM Helicase DNA unwinding. The activity was measured as ATP-dependent separation of a 20-bp DNA duplex extended by 30-nt single-stranded tails (forked duplex). The forked DNA substrate was tagged with rhodamine fluorophore (carboxytetramethyl rhodamine, TAMRA) and BHQ-2 (Black Hole Quencher 2) dark quencher. Strand separation results in an increase in the fluorescence of TAMRA (excitation 525 nm, emission 598 nm). This substrate construct operates in a red-shifted region where very few compound library members have been noted to fluoresce (PubChem AIDs 593 and 594). An additional feature of the assay is the inclusion of 2.5 ug/ml poly (dIdC), to reduce interference by compounds such as DNA intercalators, a major source of false inhibitors.
Ian Hickson, University of Oxford
Opher Gileadi, Structural Genomics Consortium, University of Oxford
Screening Center PI: Austin, C.P.
Screening Center: NIH Chemical Genomics Center [NCGC]
Three uL of reaction buffer (25 mM Tris-HCl (pH 8.0), 5 mM NaCl, 2 mM MgCl2, 1mM DTT, 0.01% Tween- 20, and 2.5 ug/ml poly(dI-dC), including enzyme (50 nM BLM), were dispensed into a 1536-well Greiner black assay plate via solenoid-valve based nanoliter dispensers. Compounds (23 nl each in columns 5-48) and control (23 nl each in column 2 as dose-response) were transferred via a Kalypsys pintool equipped with a 1536-pin array. The plates were incubated for 15 min at room temperature, and then 1 ul of substrates (200 nM DNA and 2 mM ATP, final concentrations) was added to start the reaction. The plate was transferred into a ViewLux high-throughput CCD imager where the reaction progress was measured in a discontinuous kinetic mode (two reads spaced 2 hours apart, with intermediate room temperature incubation of the covered assay plate) by using standard red-fluorescence optics (excitation filter 525 nm, emission filter 598 nm). Enzyme-free and vehicle (DMSO) controls were included for signal normalization.
A general note: qHTS replaces the single test concentration by a dilution series.
For the compound `CCOC(=O)c1ccc(-c2ccc(/C=C(\C#N)C(=O)Nc3ccc(OCC)cc3)o2)cc1`, the “activity change, negative = inhibition” value is -5.55%.

On to `CC(C)Cn1c(N)c(C(=O)NCc2cccs2)c2nc3ccccc3nc21`, for which the Potency was 31.6 µM (active).

As for `O=P(O)(O)OC[C@H](O)CO`, the “activity change, negative = inhibition” value was -13.5%.

`O=C(O)c1ccc(/C=C2/SC(=S)N(c3cccc(C(F)(F)F)c3)C2=O)cc1`: the “activity change, negative = inhibition” value is -13.8%.

Regarding `COC1C[C@@H](O[C@@H]2C(C)C(=O)OC(C)C(C)C(O)C(C)C(=O)[C@@]3(CO3)CC(C)C(OC3OC(C)CC(N(C)C)C3O)C2C)OC(C)[C@@H]1O` (some centres not stated), the “activity change, negative = inhibition” value was -4.86%.

As to `C=CCN1c2ccccc2[C@]23C[C@@H](C(=O)OC)N(S(=O)(=O)c4ccc([N+](=O)[O-])cc4)C2=NC(C(=O)OC)=C(C(=O)OC)[C@H]13`, the activity change, negative = inhibition is -4.61% [at 12.4 µM].

On to `c1ccc2c(Nc3ccncc3)nc(-c3ccc4c(c3)OCO4)nc2c1`, for which the “activity change, negative = inhibition” value is -15.1%.

As to `Cc1noc(C)c1C(=O)NCCc1ccc(S(N)(=O)=O)cc1`, the “activity change, negative = inhibition” value was -0.714%.

For `O=C(O)C(c1ccccc1)N1C(=O)/C(=C\c2ccc(-c3cccc(Cl)c3)o2)SC1=S` (configuration not stated), the Potency was 22.4 µM (active).

`COc1ccc(Nc2ncc3c(n2)CCN(C(=O)OC(C)(C)C)C3)cc1`: the “activity change, negative = inhibition” value was 0.835%.

Consider `Cc1ccc(S(=O)(=O)NC(=O)COc2ccccc2C)cc1`, for which the “activity change, negative = inhibition” value was -0.852%.

On to `Nc1ncn(C2OC(CO)C(O)C2O)c(=O)n1` (configuration not stated), for which the “activity change, negative = inhibition” value was -5.76%.

Turning to `O=c1c(CCc2ccccc2)nc2cnc(N3CCNCC3)nc2n1Cc1cccs1`, the “activity change, negative = inhibition” value is -4.03%.

For the compound `C#CCCCCCCCCCCCCCCCC(=O)O`, the Potency entry was “inactive”.

In the case of `O=C(c1cc2ccccc2s1)N1CCN(c2ccccn2)CC1`, the “activity change, negative = inhibition” value is -3.96%.

Regarding `O=C(NCc1ccccn1)c1ccc2nc(-c3ccco3)c(-c3ccco3)nc2c1`, the Potency is 8.91 µM (active).

Turning to `COc1cc(OC)cc(-c2nnc(SCC(=O)Nc3ccc(C(=O)O)cc3)s2)c1`, the “activity change, negative = inhibition” value was -4.98%.

For the compound `CCc1nn(CC(=O)NCC(C)c2ccccc2)c(=O)c2cc3occc3n12` (configuration not stated), the “activity change, negative = inhibition” value is 3.04%.

Take `COc1ccc(S(=O)(=O)c2c(Nc3cccc(Cl)c3)sc(C(=O)c3ccccc3)c2N)cc1`: the “activity change, negative = inhibition” value was -4.89%.

`COc1ccc(/C=C2/SC(=O)N(CCCCCC(=O)Nc3ccccc3C(=O)O)C2=S)cc1`: the “activity change, negative = inhibition” value was -2.12%.

For `COc1ccc(C2(C#N)CCC(C(=O)O)CC2)cc1OC1CCCC1` (configuration not stated), the “activity change, negative = inhibition” value was 3.05%.

Take `Cc1ccc2c(=O)c(C(=O)c3cccc(Cl)c3)cn(CC(=O)NCc3ccccc3)c2n1`: the “activity change, negative = inhibition” value was 1.52%.

For the compound `CCCC(=O)Nc1ccc(NC(=O)c2sc3ccccc3c2Cl)cc1`, the “activity change, negative = inhibition” value was -4.36%.

On to `CCCC[C@@H]1C[C@H]1C(NC(=O)c1ccco1)c1ccc(C(=O)OC)cc1` (some centres not stated), for which the “activity change, negative = inhibition” value was -7.12%.

For the compound `C/C(CCN1CCCCc2nc(C)c(C)cc21)=N\O[C@@H](C)c1cn([C@@H]2COC[C@@H]2O)nn1`, the activity change, negative = inhibition was 3.53% [at 12.4 µM].

In the case of `CCC[C@@H]1C[C@@]1(CCC)C(NS(=O)(=O)c1cccc2cccnc12)c1ccc(Cl)cc1` (some centres not stated), the “activity change, negative = inhibition” value is -12.4%.

For the compound `Cc1ccc(OCCCC(=O)Nc2ccc(S(=O)(=O)Nc3cc(C)nc(C)n3)cc2)cc1`, the “activity change, negative = inhibition” value was -3.4%.

For the compound `CN=C1S/C(=C\c2ccc(Sc3ccc(Cl)cc3)o2)C(=O)N1C`, the “activity change, negative = inhibition” value was 1.6%.

Regarding `Cc1ccc(CCNC(=O)C2CCN(c3nnc(-n4cccc4CNc4ccc(C)cc4)s3)CC2)cc1`, the “activity change, negative = inhibition” value is -9.92%.

As to `COc1ccc(-c2nc3ccc(C(=O)NCc4ccc(C)cc4)cc3nc2-c2ccc(OC)cc2)cc1`, the “activity change, negative = inhibition” value was -3.72%.

Take `COc1ccc(N2CCN(C(=O)CSCc3nc(-c4ccccc4Cl)oc3C)CC2)cc1`: the “activity change, negative = inhibition” value was -3.38%.

Turning to `COc1ccc(NC(=O)CSc2nc(NS(=O)(=O)c3ccc(C)cc3)cc(=O)[nH]2)cc1`, the Potency is 22.4 µM (active).

`Cc1cc2nc(NC(=O)c3ccc(S(=O)(=O)N4CCOCC4)cc3)sc2cc1C`: the “activity change, negative = inhibition” value was -6.29%.

Take `COc1ccc(NC(=O)COc2ccc(C(=O)OCC(=O)N(C)C3CCS(=O)(=O)C3)cc2OC)cc1` (configuration not stated): the “activity change, negative = inhibition” value is -0.434%.

In the case of `c1ccc(CSc2nnc(-c3ccco3)c(-c3ccco3)n2)cc1`, the Potency was 14.1 µM (active).

As for `CC(=O)OCC(=O)C1CCC2C3CCC4=CC(=O)CC[C@@]4(C)C3CC[C@]12C` (some centres not stated), the “activity change, negative = inhibition” value is -10.3%.

In the case of `O=C(NCc1ccccc1)c1cc(-c2cccc(Cl)c2)on1`, the “activity change, negative = inhibition” value was -4.2%.

Consider `CN(C(=O)COC(=O)c1cc(-c2ccco2)nc2ccccc12)C1CCS(=O)(=O)C1` (configuration not stated), for which the Potency is 3.16 µM (active).

As to `O=C(c1cnccn1)N1CCC[C@@]2(CCN(Cc3ccncc3)C2)C1`, the “activity change, negative = inhibition” value is 4.22%.

`Cc1c(CC(=O)N2CCN(C(=O)C3COc4ccccc4O3)CC2)c(=O)oc2c(O)c(O)ccc12` (configuration not stated): the Potency is 8.91 µM (active).

As for `COC(=O)c1cc(NC(=O)c2sc3ccccc3c2Cl)cc(C(=O)OC)c1`, the “activity change, negative = inhibition” value was -3.91%.

Consider `COc1ccc(C(=O)N2CCC3(CCCN(C(c4ccccc4)c4ccccc4)C3)CC2)cc1`, for which the “activity change, negative = inhibition” value is -11%.

For the compound `CS(=O)(=O)c1ccc2nc(NC(=O)c3ccc(Cl)nc3)sc2c1`, the Potency was 17.8 µM (active).

With `CCOC(=O)c1c(C)[nH]c(C(=O)NCc2ccccc2OC)c1C`, the “activity change, negative = inhibition” value was 2.72%.

On to `COc1cc(NS(=O)(=O)c2ccc3c(c2)OCC(C(=O)N2CCCC2)O3)cc(OC)c1` (configuration not stated), for which the “activity change, negative = inhibition” value is 0.541%.

With `C=C1C([C@@]2(C)C(OC(C)=O)CC(=O)O[C@@](C)(COC(C)=O)C2CC(=O)OC)C(OC=O)C(OC(=O)C(O)C(C)CC)[C@]2(C)C(c3ccoc3)CC(=O)C12O` (some centres not stated), the “activity change, negative = inhibition” value is 2.02%.

Take `C=C1CCN(C(CC(C)C)C(=O)N2CCOCC2)S(=O)(=O)c2ccccc21` (configuration not stated): the “activity change, negative = inhibition” value was -13.3%.
